# Screening results deposited in PubChem BioAssay by National Center for Advancing Translational Sciences (NCATS).
# Sampled rows, rich in hits. Any-hit rate of the full collection: about 2.9%.
# PI5P4Ka inh – qHTS for Inhibitors of phosphatidylinositol 5-phosphate 4-kinase (PI5P4K). Phosphatidylinositol 5-phosphate 4-kinase type-2 alpha (Homo sapiens), P48426. PI5P4Kalpha enzyme, ADP-Glo luminescence, 60 min; active compounds read low. max response, %. 330,000 tested, 1.2% active. AID 652105, 2013; active = max response of -50% or lower; inconclusive = between -30% and -50%; inactive = -30% or higher; note: value at the top dose of about 77 µM; % is set by controls: 0 for no effect and ±100 for the full control effect
#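 PI5P4Kalpha ADP-Glo assay; 5 microM ATP final; 60 min RT reaction; HEPES pH 7.4/EGTA/CHAPS, 5% DMSO; controls lacking substrate or enzyme; luminescent end-point.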
# POLI inh – qHTS for Inhibitors of Polymerase Iota. Potency, µM (titrated, usually from 115 µM), for the others: at the top dose activity, negative = inhibition, usual class: inhibitors. Pol iota fluorescent replication assay, 10 min. DNA polymerase iota (Homo sapiens), Q9UNA4. AID 588590, 2011. 390,000 tested, 1% active; note: potency is the fitted concentration of half-maximal effect
#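 Fluorescent replication assay read twice, at 0 min and 10 min after adding 50 nM (final) substrate. Enzyme (10 nM) and compounds were first incubated 15 min at room temperature; enzyme-free buffer wells were negative controls.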
# POLH inh – qHTS for Inhibitors of Polymerase Eta | recombinant Pol eta, fluorescent DNA replication assay | AID 588591, 2011 | Potency, µM (highest dose often 114 µM), without a hit: at the top dose activity change, negative = inhibition, actives largely listed as inhibitors | 390,000 tested, 1.2% active; note: potency is the fitted concentration of half-maximal effect; % is set by controls: 0 for no effect and ±100 for the full control effect
#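 Fluorescent replication assay: 50 nM final substrate added after a 15 min room-temperature compound preincubation with 10 nM enzyme. Signal taken at 0 min and again at 10 min.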
# POLK inh – qHTS for Inhibitors of Polymerase Kappa. Potency, µM (series often up to 107 µM), inactives show at the top dose activity, negative = inhibition, most hits filed as inhibitors. 400,000 tested, 0.53% active. AID 588579, 2011. purified Pol kappa, fluorescent DNA synthesis assay, 10 min; note: potency is the fitted concentration of half-maximal effect; % is set by controls: 0 for no effect and ±100 for the full control effect
#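 Kinetic fluorescence screen: compound preincubated 15 min RT with 10 nM enzyme; 50 nM substrate (final) initiates; reads at 0/10 min.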
# 12-LOX inh – Primary qHTS assay for inhibitors of human arachidonate 12S-lipoxygenase (ALOX12): Round 2; Potency, µM (titrated, usually from 108 µM), inactives show at the top dose activity change, negative = inhibition, hits mostly inhibitors; 580,000 tested, 1.1% active; purified 12hLO, xylenol orange hydroperoxide absorbance; note: potency is the fitted concentration of half-maximal effect; % is set by controls: 0 for no effect and ±100 for the full control effect
# Target sequence (P18054 whole entry, looked up): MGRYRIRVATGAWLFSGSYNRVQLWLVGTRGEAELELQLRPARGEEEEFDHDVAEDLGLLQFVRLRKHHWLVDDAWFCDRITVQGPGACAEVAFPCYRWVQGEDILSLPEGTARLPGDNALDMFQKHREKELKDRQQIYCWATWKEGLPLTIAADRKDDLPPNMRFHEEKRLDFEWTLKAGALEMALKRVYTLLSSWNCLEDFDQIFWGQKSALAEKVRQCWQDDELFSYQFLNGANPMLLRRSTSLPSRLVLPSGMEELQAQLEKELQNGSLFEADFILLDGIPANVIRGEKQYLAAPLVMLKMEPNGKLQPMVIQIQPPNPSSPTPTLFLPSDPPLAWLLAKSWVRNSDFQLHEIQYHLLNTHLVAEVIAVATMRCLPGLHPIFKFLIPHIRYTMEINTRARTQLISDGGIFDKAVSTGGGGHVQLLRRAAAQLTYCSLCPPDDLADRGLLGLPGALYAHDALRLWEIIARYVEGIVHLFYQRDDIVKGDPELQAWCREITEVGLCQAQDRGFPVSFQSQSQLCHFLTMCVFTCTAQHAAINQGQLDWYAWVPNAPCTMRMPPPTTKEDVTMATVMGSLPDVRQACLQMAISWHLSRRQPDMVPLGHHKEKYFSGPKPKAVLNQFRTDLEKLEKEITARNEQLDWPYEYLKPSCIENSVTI
#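 Hydroperoxide product was detected by ferrous iron/xylenol orange as the 573 to 405 nm absorbance ratio. Arachidonic acid at 40 uM (final) was turned over for 30 min at room temperature by 150 nM human 12hLO, pH 7.0 Hepes buffer, after 15 min compound preincubation.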
# Pol beta inh – qHTS Assay for Inhibitors of DNA Polymerase Beta; Potency, µM (doses to about 114 µM), for the others: top-dose activity change, negative = inhibition, hits mostly inhibitors; Pol beta primer extension/strand displacement, fluorescence kinetic; 340,000 tested, 1.3% active; P06746; note: potency is the fitted concentration of half-maximal effect; % is set by controls: 0 for no effect and ±100 for the full control effect
#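 Pol beta (10 nM) was preincubated with compound for 15 min at room temperature. The reaction was then started with 50 nM substrate and read immediately and after a further 10 min at room temperature.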
# Active calls of the source: *; ? = inconclusive; nt = no result shown; ! = not active in a repeat; [ ] = another dose, or the depositor's remark. Unless noted, calls come from the whole dose curve; as a rule, active = well fitted inhibition curve with a large enough effect; inconclusive = small, poorly fitted or top-dose-only effect, or another doubt; inactive = no such curve, though single readings can be large or run the other way.
SMILES,PI5P4Ka inh,POLI inh,POLH inh,POLK inh,12-LOX inh,Pol beta inh
Cc1[nH]c(C)c(C(=O)/C=C/c2ccc([N+](=O)[O-])cc2)c1C,-3,?,0%,2%,32µM*,5%
CCN1C(=O)CCc2cc(NC(=O)c3ccc(C(C)C)cc3)ccc21,nt,nt,nt,nt,23%,nt
Oc1c(Br)cc(Br)cc1C=NCc1ccc(F)cc1,?,?,?,?,40µM*,?
C=CCn1c(N)c(C(=O)NCCC2=CCCCC2)sc1=S,nt,-13%[58.9 µM],-5%,-15%,18µM*,-2%
COc1ccc(-c2nc(SCC(=O)N3CCCc4ccccc43)n3[nH]c(=O)cc3n2)cc1,nt,nt,nt,nt,-16%,nt
COc1cc(-c2nc(=S)[nH][nH]2)cc(OC)c1OC,-79*,?,-13%,3%,?,1%
COc1ccc(/C=C2/C(=O)ON=C2C)cc1Cl,-19,17%,4%,2%,7.9µM*,7%
N#Cc1c(NC(=O)C2CC=CCC2C(=O)O)sc2c1CCCCCC2 (centres undefined),2,-12%,?,-27%,-19%,18µM*
NCCCCC(=O)N1CCOc2c(O)cc(-c3csc4ccccc34)cc2C1,nt,nt,nt,nt,17%,nt
CC(C)(C)C1CCc2c(sc3nnn(CCOc4ccccc4)c(=O)c23)C1 (centres undefined),nt,-9%,nt,-10%,?,25µM*
COc1ccc(CCNC(=O)c2cccc(N3C(=O)CCS3(=O)=O)c2)cc1OC,nt,nt,nt,nt,0%,nt
CCC[C@@H]1CCCO[C@@](C(=O)NCc2cc(C)n(C)n2)(C(F)(F)F)C1,2,89µM*!,-19%,?,3%,nt
Oc1ccc(Nc2nc(-c3ccccc3F)nc3ccccc23)cc1,0,38%,-12%,12%,18µM*!,1%
CC(=O)Nc1ccc(-c2csc(Nc3ccc(S(N)(=O)=O)cc3)n2)cc1,-5,80%,-10%,-9%,-8%,1%
O=C1COc2ccc(OCc3ccccc3)nc2CN1CCOc1ccccc1,nt,nt,nt,nt,11µM*,nt
Cc1ccc(C(=O)C(O)NC(=O)c2ccccc2)cc1 (centres undefined),nt,nt,nt,nt,-11%,nt
C=CCn1c(SCC(=O)NCC2CCCO2)nc2scc(-c3ccco3)c2c1=O (centres undefined),nt,?,-9%,-33%,-21%,7.1µM*
CC(=O)c1cccc(S(=O)(=O)NC(C)C2CC3CCC2C3)c1 (centres undefined),?,?,?,-5%,-18%,22µM*
Cc1cc(C)n2c(=S)[nH]nc2n1,-76*,3%,-1%,-14%,?,11%
CCc1nc2ccc(C(=O)NCCc3ccco3)cc2nc1CC,-2,-20%,-7%,-1%,nt,-3%
COCCNC(=O)CSc1cc(C)c2cc(C)cc(C)c2n1,nt,nt,nt,nt,43%,nt
Cc1cccc(-c2nc3cc(NC(=O)/C=C/c4ccco4)ccc3o2)c1,nt,nt,nt,nt,11µM*,nt
CCC(=O)NC(c1ccc(C)cc1)c1cc(Cl)c2cccnc2c1O (centres undefined),nt,54%,-21%,2%,nt,nt
CC(C)CC1NC(=S)N(C2CCCCC2)C1=O (centres undefined),-59*,-11%,-19%,-9%,0%,12%
COc1cc(OC)c2c(C)c(CC(=O)Nc3ccc(F)cc3)c(=O)oc2c1,nt,nt,nt,nt,-18%,nt
SMILES,PI5P4Ka inh,POLI inh,POLH inh,POLK inh,12-LOX inh,Pol beta inh
Cc1nc(NCc2ccc3c(c2)OCO3)c2c3c(sc2n1)CCCC3,nt,nt,nt,nt,-57%,nt
CCCCCC(=O)c1c(O)cc(OC)c(Cl)c1O,nt,nt,nt,11%[60.1 µM],19%,nt
CCc1c(C(=O)N2CCc3c(c(C(=O)O)nn3CC3CC3)C2)csc1C,nt,nt,nt,nt,35µM*,nt
Cc1ccc(CCN2CCC3(Cc4ccccc4CNC3=O)C2)cc1 (centres undefined),nt,nt,nt,nt,13µM*,nt
Cc1cc(F)ccc1NC(=O)c1cc(-c2ccc[nH]2)n[nH]1,nt,nt,nt,nt,18µM*,nt
COc1ccc(C)cc1NC(=O)NNC(=O)c1cc2ccccc2cc1O,-27,-26%,-1%,-13%,6%,79µM*
O=C1C=C(c2ccccc2)C/C1=C\c1ccccc1,nt,nt,nt,nt,-15%,nt
CCC(/C=C1\Sc2ccc(OC)cc2N1CCO)=C\c1sc2ccc(OC)cc2[n+]1CCO,-78*,?,14µM*,?,?,22µM*
COc1nc2nc(CCc3ccccc3)n(C)c2cc1-c1cccc(CO)c1,nt,nt,nt,nt,11%[176 µM],nt
OCc1cccc(N=Cc2ccc(Cl)cc2Cl)c1,nt,nt,nt,nt,-2%,nt
O=C(c1sc2cc(F)ccc2c1Cl)N1CCN(c2cccc(Cl)c2)CC1,2,23%,-22%,-4%,-13%,-15%[57.1 µM]
CCCn1nc(C(=O)Nc2cccc(C(=O)Nc3cccc(C(F)(F)F)c3)c2)c2ccccc2c1=O,nt,nt,nt,nt,14%,nt
CCCCOc1cccc(C(=O)NC(=S)Nc2ccc(Cl)c(C(=O)O)c2)c1,-21,14%,3%,4%,5.6µM*,-2%
O=C(Nc1ccc(S(=O)(=O)N2CCCC2)cc1)C1=COCCO1,nt,nt,nt,nt,1%,nt
